Only some compounds are listed: those with a hit (about 6.5% of all), similar ones and a draw of the others.
Fluor 339 460: intrinsic fluorescence of library compounds, ex339/em460 – biochemical, MLSMR library, data from DPM-DC assay, artefact control, profiling panel | compound autofluorescence, ex339/em460 nm, NADH buffer; stronger effect = higher value; 1 = no-compound wells, NADH background | fluorescence fold increase at 10 µM | 65,000 tested, 5.5% active;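 active means at 10 µM, mean starting fluorescence two-fold or more over control wells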;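 further: signal is the first read of a kinetic run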
Abs 340nm: compound light absorbance at 340 nm, profiling panel, artefact control, biochemical, MLSMR library, data from PS, PMK, MK assays. compound absorbance at 340 nm, fold over control. fold change at 10 µM. 65,000 tested, under 10 active. AID 708, 2007;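 active means at 10 µM dose, initial 340 nm absorbance at least 2 fold that of control wells; inactive means change under 2 fold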;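 further: initial absorbance extrapolated from kinetic A340 decline of NADH oxidation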
NADH enzymes: inhibitors of PK/LDH coupling enzymes, profiling panel, artefact control, biochemical, MLSMR library. coupled PK/LDH NADH assays, four targets. IC50, µM (top dose mostly 10 µM). 65,000 tested, 0.02% active. AID 774, 2007;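 active means single-dose screening hits from any of four coupled enzyme assays that gave an IC50 when retested across doses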;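 further: the DPM-DC format reads NADH fluorescence rather than 340 nm absorbance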
Spn DPM-DC inh: S. pneumoniae DPM-DC inhibitors, primary screen, biochemical, PK/LDH-coupled NADH fluorescence; diphosphomevalonate decarboxylase (Streptococcus pneumoniae D39); 65,000 tested, 0.49% active; AID 556, 2006; calls only at 10 µM; purified DPM-DC;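 active means the 320 compounds with the highest percent inhibition in the single-dose primary screen, excluding strongly autofluorescent ones, cut at about 32% in these data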;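 further: kinetic rate of NADH fluorescence loss reporting ADP formed by the decarboxylase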
Spn MK inh: S. pneumoniae MK inhibitors, primary screen, biochemical, PK/LDH-coupled NADH absorbance; mevalonate kinase [Streptococcus pneumoniae D39]; purified MK, PK/LDH-coupled NADH absorbance 340 nm; inhibition, % at 10 µM; 65,000 tested, 0.48% active; AID 555, 2006;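 active means ranked among the strongest by inhibition in the single 10 µM screen, a fixed top-ranked set picked for dose follow-up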
PMK inhibit: S. pneumoniae PMK inhibitors, primary screen, biochemical, mevalonate pathway, pilot trial included. 65,000 tested, 0.49% active. inhibition, % at 10 µM. purified PMK, PK/LDH-coupled NADH absorbance 340 nm. phosphomevalonate kinase (Streptococcus pneumoniae D39);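 active means top-ranked compounds by inhibition in the single 10 µM screen, taking a fixed number of the strongest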
Large screens that a line does not name were inactive.

CCOc1ccc(Nc2cc(C)nc(N3CCOCC3)n2)cc1	none
CCN(CC)S(=O)(=O)c1cc(C(=O)n2cccn2)c(Cl)cc1Cl	none
COc1ccc(-c2c3c(nc4sc(C(=O)Nc5cc(C)on5)c(N)c24)CCC3)cc1	Fluor 339 460 2.6, Spn DPM-DC inh active
COC(=O)c1[nH]c2ccc(Cl)cc2c1NC(=O)CCN1CCOCC1	Fluor 339 460 2.1, Spn DPM-DC inh active
COc1ccccc1N(C(=O)c1snc(C(N)=O)c1N)C(C(=O)NCCC(C)C)c1ccco1 (centres undefined)	Fluor 339 460 2.5
CCOc1ccc(-c2nnc(-c3cccs3)o2)cc1OCC	Fluor 339 460 3.7 (not shown: Spn DPM-DC inh)
Brc1ccc(-c2cn3cccnc3n2)cc1	Fluor 339 460 3.4 (not shown: Spn DPM-DC inh)
COc1ccc(-c2ccc(-c3noc(-c4ccccc4F)n3)c(OC)n2)cc1	Fluor 339 460 3.7 (not shown: Spn DPM-DC inh)
CC(=O)Oc1ccc2c(C)cc(=O)[nH]c2c1	none
CCc1ccc(N(CC(=O)NC)S(C)(=O)=O)cc1	none
CCCCN(C)c1nc(-c2ccco2)c2c(c1C#N)CC(C)(C)OC2	none
COC(=O)CCCC(=O)Nc1c(F)c(F)c(F)c(F)c1F	none
CCOC(=O)CSc1nc(-c2ccncc2)ccc1C#N	none
Cc1ccccc1OCc1nnc2c3cnn(C)c3ncn12	none
COc1cc2cc(CN(C(=O)Nc3ccccc3)C3CCCC3)c(=O)[nH]c2cc1OC	Fluor 339 460 3.2 (not shown: Spn DPM-DC inh)
COCCNc1oc(-c2ccc(C)cc2)nc1C#N	Fluor 339 460 2.5 (not shown: Spn DPM-DC inh)
CC(C)(C)NC(=O)COC(=O)c1snc(C(=O)NC2CCCCC2)c1N	Fluor 339 460 2.1 (not shown: Spn DPM-DC inh)
CS(=O)(=O)N(CC(=O)N1CCN(c2ccccc2)CC1)C1CCCCC1	PMK inhibit 36.0
O=C(Nc1nc2ccccc2[nH]1)c1ccc(F)cc1	none
CN(C(=O)c1cnccn1)c1nnc(-c2cccnc2)s1	PMK inhibit 30
Cc1ccc(-c2nn3c(C)nnc3s2)cc1NC(=O)c1ccc(-c2ccc(Cl)cc2Cl)o1	Fluor 339 460 3.7 (not shown: Spn DPM-DC inh)
COCC(=O)Nc1nnc(-c2cccs2)s1	none
Cc1cccc(N2CCN(C(=O)n3ccnc3)CC2)c1C	none
COc1ccc(C2(C)NC(=O)N(Cc3cc(Cl)cc4c3OCOC4)C2=O)cc1OC (centres undefined)	PMK inhibit 31
CCN1CCN(C(=O)c2cn(CCOC)c(=O)c3c2c2ccccc2n3C)CC1	Fluor 339 460 2.8
CCCCN(C(=O)NC(=O)C1=C(N2CCOCC2)/C(=C/c2ccccc2)CC1)S(C)(=O)=O	Fluor 339 460 2.09 (not shown: Spn DPM-DC inh)
O=C1CC(SCCO)C(=O)N1c1ccc(Oc2ccccc2)cc1 (centres undefined)	none
CC(C)C1N=C2c3ccccc3N=C(SCC#N)N2C1=O (centres undefined)	Fluor 339 460 2.57
CC(C)COC(=O)n1c(SCC(=O)N(C)C)nc2ccccc21	none
CC(=O)c1cc2c(cc1NC(=O)CCCC(=O)O)OCO2	none
CCOc1ccc(NC2c3ccccc3C(=O)N2Cc2ccco2)cc1 (centres undefined)	none
O=C(NCCO)c1nc(NCCO)c2ccccc2n1	none
CCOC(=O)CCC(NC(=O)c1cncc(O)c1)C(=O)OCC (centres undefined)	Fluor 339 460 2.9
CCOC(=O)c1ccccc1NC(=O)C1COc2ccccc2O1 (centres undefined)	none
O=C(c1ccco1)N1CCN(c2ncnc3c2[nH]c2ccccc23)CC1	none
CCOC(=O)C1=C(C)NC(C)=C(C(=O)OC)C1c1cccc(Cl)c1Cl (centres undefined)	none
O/N=C1\CCCc2oc3c(c21)CCCC3	none
COC(=O)c1ccccc1NC(=O)CN1CCC(NC(=O)c2ccccc2C)CC1	none
CCOC(=O)C1=C(C)NC2=C(C(=O)C(C(=O)OCC)C(c3ccco3)C2)C1c1ccccn1 (centres undefined)	Fluor 339 460 3.6 (not shown: Spn DPM-DC inh)
CCOC(=O)c1nn(-c2ccccc2)c(=O)c2c(N)scc12	none
O=C(COc1ccccc1)NCc1nnc(SCC(=O)Nc2nccs2)n1-c1ccccc1	none
COCCn1c(=N)c(C(=O)NCCc2ccc(OC)cc2)cc2c(=O)n3cccc(C)c3nc21	Fluor 339 460 2.7
COc1ccc(S(=O)(=O)N2CCC(C(=O)Nc3ccccc3C)CC2)c2cccnc12	none
CCOC(=O)Nc1oc2ccccc2c(=O)c1CN1CCOCC1	Fluor 339 460 2.2
COC(=O)C1=CNC=C(C(=O)OC)C1c1cccc(OC)c1	Fluor 339 460 3.89 (not shown: Spn DPM-DC inh)
O=c1nc2n(c3sc4c(c13)CCC4)Cc1ccccc1-2	Fluor 339 460 2.2 (not shown: Spn DPM-DC inh)
CCC(O)CNc1nc(SC)nc2sc3c(c12)CCN(C)C3 (centres undefined)	Fluor 339 460 2.22 (not shown: Spn DPM-DC inh)
O=C(Nc1ccc2oc(-c3ccc(F)cc3)nc2c1)c1ccccc1F	Fluor 339 460 3
CCn1cc(S(=O)(=O)CC(=O)Nc2ccc(OC)cc2)c2ccccc21	none
Cc1cc(C)c2c(n1)nn1c(NCCN3CCOCC3)cc(C)nc21	Fluor 339 460 3.8 (not shown: Spn DPM-DC inh)
Cc1cccn2c(=O)c3cc(C#N)c(=NC(=O)c4ccncc4)n(Cc4ccco4)c3nc12	Fluor 339 460 2.67 (not shown: Spn DPM-DC inh)
COCCCn1c(=S)[nH]c2ccc(N3CCOCC3)cc2c1=O	Fluor 339 460 3.82, Spn DPM-DC inh active
COc1ccc(C2C=C(c3ccc(Br)cc3)Nc3nc(N4C(=O)CCC4=O)nn32)cc1 (centres undefined)	Fluor 339 460 3.9 (not shown: Spn DPM-DC inh)
CCn1cc(C(=O)NC2CCCCC2C)c(=O)c2ccc(C)nc21 (centres undefined)	none
COc1ccc(-c2nnc(-c3cccs3)o2)cc1OC	Fluor 339 460 2.47 (not shown: Spn DPM-DC inh)
CCN1CCN(C(c2cc3cc4c(cc3[nH]c2=O)OCO4)c2nnnn2C(C)(C)CC)CC1 (centres undefined)	Fluor 339 460 4.01 (not shown: Spn DPM-DC inh)
COc1ccc2c(c1)[nH]c1c(=O)n(CCN3CCCC3)cnc12	none
Cc1nn(-c2ccc(F)cc2)c2sc(C(=O)OC3CCOC3=O)cc12 (centres undefined)	Fluor 339 460 2.14 (not shown: Spn DPM-DC inh)
CCN(CC)CCCN(Cc1cc2cc3c(cc2[nH]c1=O)OCCO3)C(=O)Nc1ccccc1	Fluor 339 460 3, Spn DPM-DC inh active
O=C1CC(c2ccc(F)cc2)Cc2nc(N3CCc4ccccc43)ncc21 (centres undefined)	Fluor 339 460 3.82 (not shown: Spn DPM-DC inh)
Cc1cc(-c2ccc(F)cc2)nc2cc(C(N)=O)nn12	Fluor 339 460 2.1
